DT40 TDP1 CPT = DT40-hTDP1 cell growth loss with CPT; chicken DT40 Tdp1-/-;hTDP1 cells + 20 nM CPT, ATP luminescence, 48 h; Potency, µM (highest dose often 46.2 µM), actives largely listed as inhibitors; 420,000 compounds, 12% hits; AID 686979; also: nearly all actives have a fitted effect of over 55% in size
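Chicken DT40 Tdp1-/- cells complemented with human TDP1, 400 cells/well, exposed to compounds plus 20 nM camptothecin for at least 48 h at 37 C; viability read as ATP content by CellTiter-Glo luminescence.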
IL-1B inflam inh = inflammasome signaling inhibition, IL-1 beta readout | THP-1 LPS/ATP IL-1B secretion, AlphaLISA, 16 h; active compounds read low | activity change, % at 57.5 µM | 360,000 compounds, 4.7% hits | AID 743279; in the data active = activity change below about -50%; inconclusive = mostly about -30% to -49%
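THP-1 cells pretreated 1 hr with compounds (up to 57.5 uM final), then stimulated with LPS (250 ng/mL final) plus ATP (1.25 mM final); secreted IL-1B measured by AlphaLISA after 16 hr, decreased signal indicating inhibition.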
LDHA block = inhibitors of human lactate dehydrogenase A; P00338; purified LDHA, NADH/diaphorase-resazurin fluorescence; active compounds read low; activity change, % (values are at about 110 or 230 µM); 480,000 compounds, 0.15% hits; AID 1347041; in the data active = activity change below about -30%; inconclusive = mostly about -25% to -30%
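Resorufin fluorescence (ex540/em590), read at 0 and 20 min after diaphorase/resazurin addition, reports the NADH left after a 5 min room-temperature reaction of 2 nM human LDH5 with 0.06 mM NADH and 0.2 mM pyruvate.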
Gal4-VP16 FLuc = Gal4-VP16 reporter inhibition counter-screen. AID 2546. Drosophila S2 Gal4-VP16 UAS-luciferase, luminescence, 20 h. 310,000 compounds, 3.5% hits. Potency, µM (highest dose often 53.6 µM), usual class: inhibitors;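 also: Gal4-VP16 expression switched on by copper sulfate through the metallothionein promoter; nearly all actives have a fitted effect of over 50% in size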
RORgamma inh = ROR gamma (mouse) transcription inhibition. Drosophila S2 Gal4-RORgamma UAS-luciferase reporter, 20 h. Potency, µM (top dose mostly 53.6 µM), most hits filed as inhibitors. AID 2551. 310,000 compounds, 5.4% hits. P51450; also: nearly all actives have a fitted effect of over 60% in size
Target sequence (P51450 whole entry, looked up, the tested form may be a part): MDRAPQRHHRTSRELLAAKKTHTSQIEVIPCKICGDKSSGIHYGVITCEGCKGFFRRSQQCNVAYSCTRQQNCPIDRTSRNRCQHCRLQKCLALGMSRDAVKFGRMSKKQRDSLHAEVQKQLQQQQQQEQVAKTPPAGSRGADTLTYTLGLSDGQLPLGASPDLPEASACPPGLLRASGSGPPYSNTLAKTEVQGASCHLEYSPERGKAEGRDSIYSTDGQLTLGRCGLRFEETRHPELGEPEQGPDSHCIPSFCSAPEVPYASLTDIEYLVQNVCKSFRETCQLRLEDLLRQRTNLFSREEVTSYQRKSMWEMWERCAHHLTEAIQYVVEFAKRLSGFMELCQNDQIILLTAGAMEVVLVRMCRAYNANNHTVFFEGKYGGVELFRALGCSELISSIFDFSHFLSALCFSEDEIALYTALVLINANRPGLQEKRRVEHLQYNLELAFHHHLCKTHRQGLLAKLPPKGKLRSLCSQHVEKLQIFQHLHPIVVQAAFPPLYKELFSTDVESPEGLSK
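Compounds are pin-transferred onto Drosophila Schneider cells expressing a copper-inducible Gal4–ROR gamma transactivation domain fusion. After 1 hr, copper sulfate is added to 700 uM final; luciferase is read 20 hr later.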
TDP1 cell noCPT = qHTS for Inhibitors of human tyrosyl-DNA phosphodiesterase 1 (TDP1): qHTS in cells in absence of CPT; Potency, µM (titrated, usually from 46.2 µM), usual class: inhibitors; 420,000 compounds, 15% hits; AID 686978, 2013; DT40 Tdp1-/- hTDP1 cells, no CPT, ATP luminescence, 48 h; also: nearly all actives have a fitted effect of over 55% in size
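A cellular qHTS used chicken DT40 cells lacking endogenous Tdp1 but carrying stably transfected human TDP1. Compounds were applied without camptothecin, and cell growth kinetics were judged by ATP-dependent luminescence after ≥48 hr.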
A number is an active result; [ ] = remark or other dose. Only some compounds are listed: those with a hit (about 18% of all), similar ones and a draw of the others. Unless noted, calls follow the shape of the dose curve; as a rule, active = well fitted curve in the direction sought with a large enough effect; inconclusive = small, poorly fitted or top-dose-only effect, or another doubt; inactive = no such curve, though single readings can be large; an effect the other way counts as inactive or inconclusive.

For Cc1ccsc1/C=N\NC(=O)c1n[nH]c2c1CCC2 the results were DT40 TDP1 CPT 3.3µM, IL-1B inflam inh inactive, LDHA block inactive, Gal4-VP16 FLuc 7.1µM, RORgamma inh 4µM and TDP1 cell noCPT 3.3µM.
Screening CC(Oc1ccc(F)cc1F)C(=O)NNC(=S)NCC1CCCO1 (stereo unspecified) returned DT40 TDP1 CPT inactive, IL-1B inflam inh inactive, LDHA block inactive, Gal4-VP16 FLuc inconclusive, RORgamma inh 11µM and TDP1 cell noCPT inactive.
CCNC(=S)N/N=C/c1sc(N2CCCCC2)nc1-c1cccs1 was read as DT40 TDP1 CPT inconclusive, IL-1B inflam inh inactive, LDHA block inactive, Gal4-VP16 FLuc 18µM, RORgamma inh inconclusive and TDP1 cell noCPT inconclusive.
CCCOc1ccc(C(=O)Cc2ccccc2)cc1 was read as LDHA block inactive.
Screening O=C(CCN1C(=O)/C(=C/c2ccccc2F)SC1=S)NCCCN1CCOCC1 returned DT40 TDP1 CPT inconclusive, IL-1B inflam inh -96.6, LDHA block inactive, Gal4-VP16 FLuc inactive, RORgamma inh inactive and TDP1 cell noCPT inconclusive.
Screening CC1(c2ccccc2Cl)NC(=O)N(CC(=O)Nc2ccc(N3CCCCC3)cc2)C1=O (stereo unspecified) returned DT40 TDP1 CPT inconclusive, IL-1B inflam inh inactive, LDHA block inactive and TDP1 cell noCPT 20.6µM.
`CCOc1ccc(NC(=O)c2sc(-c3ccco3)nc2-c2ccccc2)cc1OC` gave LDHA block inactive.
For CCc1cccc(NC(=O)C2CCCN(S(=O)(=O)c3cccs3)C2)c1 (stereo unspecified) the results were DT40 TDP1 CPT 16µM, IL-1B inflam inh inactive, LDHA block inactive, Gal4-VP16 FLuc inactive, RORgamma inh inactive and TDP1 cell noCPT 13µM.
`Cc1ccc(-c2nn(-c3ccccc3)cc2/C=N/NC(=O)CSc2nnc(C)n2-c2ccccc2)cc1` gave DT40 TDP1 CPT inconclusive, IL-1B inflam inh -62.1, LDHA block inactive, Gal4-VP16 FLuc inconclusive, RORgamma inh inconclusive and TDP1 cell noCPT inconclusive.
Screening CCCS(=O)(=O)N1CCN(Cc2ccc3c(c2)c2ccccc2n3CC)CC1 returned DT40 TDP1 CPT 20.6µM, IL-1B inflam inh inconclusive, LDHA block inactive, Gal4-VP16 FLuc inactive, RORgamma inh inactive and TDP1 cell noCPT inconclusive.
Screening Cc1ccc(C(=O)N2c3ccccc3NC(=O)C2C)cc1 (stereo unspecified) returned DT40 TDP1 CPT inactive, IL-1B inflam inh inactive, LDHA block inactive, Gal4-VP16 FLuc inactive, RORgamma inh inactive and TDP1 cell noCPT inactive.
`O=C(Nc1ccc2nc(-c3ccc(Br)o3)[nH]c2c1)c1ccco1` gave DT40 TDP1 CPT inconclusive, IL-1B inflam inh inactive, LDHA block inactive, Gal4-VP16 FLuc inactive, RORgamma inh inactive and TDP1 cell noCPT 9.2µM.
For OC(c1ccccc1)(c1ccc(F)cc1)C(c1ccccc1)N1CCOCC1 (stereo unspecified) the results were DT40 TDP1 CPT 16µM, IL-1B inflam inh inactive, LDHA block inactive, Gal4-VP16 FLuc inactive, RORgamma inh inactive and TDP1 cell noCPT 18µM.
`CCc1ccccc1Nc1ncnc2c1cnn2-c1ccccc1` gave LDHA block inactive.
For Fc1ccc(-c2csc3ncnc(Nc4ccc(N5CCOCC5)cc4)c23)cc1 the results were DT40 TDP1 CPT 15µM, IL-1B inflam inh -58, LDHA block inactive, Gal4-VP16 FLuc inactive, RORgamma inh inactive and TDP1 cell noCPT 23µM.
CN(C)c1cc2c3ccccc3ccc2c2ccccc12 was read as DT40 TDP1 CPT inconclusive, LDHA block inactive and TDP1 cell noCPT 15.8µM.
`COc1ccc(CCN2C(=O)c3ccccc3NC2c2cc(Cl)c(O)c(OC)c2)cc1` (stereo unspecified) gave DT40 TDP1 CPT 4.61µM, IL-1B inflam inh inactive, LDHA block inactive, Gal4-VP16 FLuc inactive, RORgamma inh inactive and TDP1 cell noCPT 4.11µM.
For O=S(=O)(c1ccc2ccccc2c1)N1CCN(c2nc3ccccc3o2)CC1 the results were LDHA block inactive.
CC1CC(C)(C)CC2(C1)NC(=O)N(CC(=O)NCCc1c[nH]c3ccccc13)C2=O (stereo unspecified) was read as DT40 TDP1 CPT inactive, IL-1B inflam inh inactive, LDHA block inactive, Gal4-VP16 FLuc inactive, RORgamma inh inactive and TDP1 cell noCPT inactive.
Screening Cc1c(C(=O)Nc2ccc3c(c2)C(=O)OC3)nnn1-c1ccc(Br)cc1 returned LDHA block inactive.
Screening COc1ccc(C(=O)OCc2nc(-c3ccc(F)cc3)no2)cc1S(=O)(=O)N1CCCC1 returned LDHA block inactive.
CC1CCN(C(=O)c2nn(C)c(=O)c3ccccc23)c2ccccc2S1 (stereo unspecified) was read as LDHA block inactive.
c1ccc(-c2cnc(CSc3nnc(-c4ccccc4)o3)o2)cc1 was read as LDHA block inactive.
Screening CCOc1cc(/C=N/NC(N)=O)ccc1OC(=O)c1ccc(C)cc1 returned Gal4-VP16 FLuc inactive and RORgamma inh inactive.
For CC(C(=O)Nc1ccc(C(=O)O)c(O)c1)N1C(=O)/C(=C\c2ccco2)SC1=S (stereo unspecified) the results were DT40 TDP1 CPT inconclusive, IL-1B inflam inh inactive, LDHA block inactive, Gal4-VP16 FLuc inactive, RORgamma inh inactive and TDP1 cell noCPT inactive.
COc1ccccc1N1CCN(c2ncc3c(n2)CCN(Cc2ccccc2F)C3)CC1 was read as DT40 TDP1 CPT inactive, LDHA block inactive and TDP1 cell noCPT inactive.
For CC(=O)Nc1ccc(NC(=O)CNC(=O)c2ccc3nc(-n4cccc4)sc3c2)cc1 the results were LDHA block inactive.
CCOc1ccc(Nc2c(S(=O)(=O)c3ccc(C)cc3)cnc3cc(OC)c(OC)cc23)cc1 was read as DT40 TDP1 CPT inconclusive, LDHA block inactive and TDP1 cell noCPT 11.6µM.
For COc1ccc(Nc2cc(C)nc(N3CCN(C(=O)Nc4cc(C)ccc4C)CC3)n2)cc1 the results were LDHA block inactive.
CC12CCC(c3c1nc1ccccc1[n+]3[O-])C2(C)C (stereo unspecified) was read as DT40 TDP1 CPT inconclusive, IL-1B inflam inh inactive, LDHA block inactive, Gal4-VP16 FLuc inactive, RORgamma inh inactive and TDP1 cell noCPT 18µM.
COc1ccccc1NC(=O)CCC(=O)c1ccc(-c2ccccc2)cc1 was read as DT40 TDP1 CPT inconclusive, IL-1B inflam inh inactive, LDHA block inactive, Gal4-VP16 FLuc inactive, RORgamma inh inactive[10 µM] and TDP1 cell noCPT 23µM.
`CCc1ccc2oc(C(=O)N(Cc3ccccc3)C3CCS(=O)(=O)C3)cc(=O)c2c1` (stereo unspecified) gave LDHA block inactive.
Screening O=C(C1CC1)N(CCN(Cc1ccccc1)C(=O)C1CC1)Cc1ccccc1 returned DT40 TDP1 CPT 16.4µM, IL-1B inflam inh inactive, LDHA block inactive, Gal4-VP16 FLuc inactive, RORgamma inh inactive and TDP1 cell noCPT 13µM.
O=C(Nc1ccc2nn(-c3ccc(F)cc3)nc2c1)c1cccc2c(Cl)cccc12 was read as DT40 TDP1 CPT 10µM, LDHA block inactive and TDP1 cell noCPT 21µM.
C[N+](C)(CCCCCCCCCC[N+](C)(C)C1CCCCC1)C1CCCCC1 was read as LDHA block inactive.
`C=CCOc1c(Br)cc(CNc2ccc(NC(=O)C(C)C)c(OC)c2)cc1OCC` gave DT40 TDP1 CPT 21µM, IL-1B inflam inh inactive, LDHA block inactive, Gal4-VP16 FLuc inconclusive, RORgamma inh inactive and TDP1 cell noCPT 16µM.
O=C(Cn1ccc2c(Cl)cccc21)Nc1ccc2[nH]ccc2c1 was read as LDHA block inactive.
